rat GALR2 ag: activates the rat galanin receptor 2. activation, % at 10 µM. O08726. cell-based GALR2 agonist screen. hit rate 0.5% among 16,000; in the data active means activation above about 15%
PME-1 Maybridge: inhibitors of human PME-1 in Maybridge library; recombinant PME-1, FP-Rh probe fluorescence polarization; hit rate 0.5% among 16,000; inhibition, % at 9 µM; Q9Y570; in the data active means inhibition above about 30%
S1P1 agonist: S1P1 (human) receptor agonism | P21453 | S1P1 agonist cell-based reporter assay | activation, % at 4.5 µM | hit rate 1.5% among 16,000; in the data active means activation above about 80%
Target sequence (P21453 whole entry, looked up): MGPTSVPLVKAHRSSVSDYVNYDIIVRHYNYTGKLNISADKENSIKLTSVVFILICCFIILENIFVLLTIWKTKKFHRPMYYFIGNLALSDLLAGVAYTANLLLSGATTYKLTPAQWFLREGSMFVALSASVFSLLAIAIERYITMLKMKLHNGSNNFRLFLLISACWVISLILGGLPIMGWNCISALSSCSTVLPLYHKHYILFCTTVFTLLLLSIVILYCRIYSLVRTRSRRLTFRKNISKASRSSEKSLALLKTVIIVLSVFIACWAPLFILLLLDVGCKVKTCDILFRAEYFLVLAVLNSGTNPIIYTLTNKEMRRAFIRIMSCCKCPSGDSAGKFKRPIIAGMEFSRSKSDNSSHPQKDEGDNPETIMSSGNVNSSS
Active calls of the source: *. A selection: hits, their analogues and other compounds. The true share with any hit is near 2.7%.

SMILES	rat GALR2 ag	PME-1 Maybridge	S1P1 agonist
COc1cccn(CC(=O)NNS(=O)(=O)c2ccccc2)c1=O	-5	6	3
CSc1cccc(N/C(=N\S(=O)(=O)c2ccccc2)NN)c1	-4	43*	-4
FC(F)(F)c1ccc(-n2ccnc2)nc1	-3	-1	-4
C#CC(CC)(CC)N=Cc1cc(Br)ccc1OCC	-6	-5	123*
COCCCNC1=C(C#N)C(=O)NC(c2ccc(O)c(OC)c2)S1 (stereo not given)	-2	3	-4
OC[C@@H](O)[C@H](O)[C@H](O)[C@@H](O)C(SCc1ccccc1)SCc1ccccc1	-6	-1	103*
Cc1cc(C)c2c(N)c(C(N)=O)sc2n1	-3	-3	28
N#CCCNc1ccc(N=Nc2ccc(Cl)cc2)cc1	2	2	104*
O=C(c1ccc(Cl)cc1)n1ccc(-c2cccc([N+](=O)[O-])c2)n1	26*	-8	-16
Nc1ccc(Nc2ccc(N)cc2S(=O)(=O)O)cc1	-3	44*	-6
CSc1ccc(/C=C/c2onc(C)c2[N+](=O)[O-])s1	-15	64*	40
COC(=O)c1sc2ccccc2c1OC(=O)c1cccs1	-8	28	23
COC(=O)c1cccc(NC(=O)CC2C(=O)NCCN2C(=O)c2ccccc2)c1 (stereo not given)	-4	-4	-19
O=C(CSc1ccc(F)c(Cl)c1)c1ccc2c(c1)OCCO2	-6	-3	-9
COc1ccc(Oc2ccc([N+](=O)[O-])c(Oc3ccc(OC)cc3)n2)cc1	-5	6	88*
COC(=O)c1ccc(/N=C/N(C)C)o1	-1	2	0
NS(=O)(=O)c1ccc(N/N=C2\CSCc3ccccc32)c([N+](=O)[O-])c1	-6	9	13
O=[N+]([O-])c1ccc(SC2=NCCS2)nc1	2	-4	30
COc1cc(C(=O)NNS(=O)(=O)c2ccc(Cl)cc2)c(-n2c(C)ccc2C)cc1OC	-4	3	4
O=c1[nH]cc(N2CCN(Cc3ccccc3)CC2)c(=O)[nH]1	-4	2	-10
Cc1nnsc1C(=O)Nc1ccccc1SCc1noc(-c2cccs2)n1	-8	1	-6
CC(C)(C)n1c(-c2ccncc2)n[nH]c1=S	-10	-1	-16
Cc1c(C(=O)Oc2cccc(C(F)(F)F)c2)n(C)oc1=O	56*	-1	-6
Nc1nc(-c2ccc3c(c2)CCC3)cc(C(F)(F)F)n1	-6	4	83*
NNC(=O)c1ccccc1-n1cccc1	-9	6	3
SMILES	rat GALR2 ag	PME-1 Maybridge	S1P1 agonist
CCOC(=O)C1CCc2sc(N)c(C#N)c21 (stereo not given)	-4	6	-3
O=[N+]([O-])c1ccc2nc3c(O)c4ccccc4c(O)c3nc2c1	-7	38*	-2
CN(C)CCCNc1sc(-c2ccccn2)c([N+](=O)[O-])c1[N+](=O)[O-]	-7	65*	2
Cc1nc2ccc([N+](=O)[O-])cc2nc1C	-7	0	-6
Nc1nc(-c2ccc3c(c2)OCCCO3)cc(C(F)(F)F)n1	-6	2	77
O=[N+]([O-])c1ccc(SC2=NCCS2)c([N+](=O)[O-])c1	-8	3	113*
COc1ccc(Oc2ccc([N+](=O)[O-])cc2)cc1	-7	2	3
Cc1onc(-c2ccccc2)c1CN1C(=O)c2ccccc2S1(=O)=O	-5	5	7
CC(C)(C)c1csc(NNC(=O)c2ccc(Cl)cc2)n1	-10	0	-4
COc1cc(NC(=O)Nc2ccc(Cl)cc2)c(-n2c(C)ccc2C)cc1OC	-4	74*	-11
Cc1ccc(COc2ncnc3cc(Cl)ccc23)cc1	46*	0	-16
COc1ccc(NCCC#N)cc1	-4	-2	-9
c1ccc(-c2[nH]c3ccccc3c2-c2ccccc2)cc1	-8	14	-14
C=C(C)n1c(=O)n(-c2ccc(C(F)(F)F)cc2[N+](=O)[O-])c2ccccc21	-6	0	-6
CCOC(=O)c1cc(C#N)c(Sc2nnc(SC)s2)nc1C(F)(F)F	-11	4	-3
c1ccc(SCc2ccc(-c3csnn3)cc2)nc1	3	8	16
O=S(=O)(Nc1ccc2c(c1)OCCO2)c1csc(-c2cc(C(F)(F)F)on2)c1	-5	1	82*
COC(=O)c1noc(C)c1C(=O)/C=C/N1CCCCC1	-4	4	-3
Clc1ccc(CSc2nnc(-n3cccc3)s2)cc1	-7	1	80*
CC(C)(C)c1ccc(OC(=O)c2ccc([N+](=O)[O-])s2)cc1	1	21	-6
COC(=O)c1cc(S(=O)(=O)N(Cc2ccc(OC)cc2)Cc2cccn2C)oc1C	-6	-2	-30
O=[N+]([O-])c1ccccc1SCc1csc2ccccc12	-6	3	98*
FC(F)(F)c1ccn(-c2nc(-c3ccccc3)ns2)n1	-6	2	5
c1ccc(CSC2=NCCCN2C2CCCCC2)cc1	0	-1	-20
N#Cc1nc(=O)n(-c2ccc(OC(F)(F)F)cc2)c(N)c1N=Cc1ccc(C(F)(F)F)cc1	-8	-51	106*
SMILES	rat GALR2 ag	PME-1 Maybridge	S1P1 agonist
O=C(OCCSc1ccc([N+](=O)[O-])c2nonc12)c1ccccc1	-11	7	-53
Nc1nc(NCc2ccc(-c3cccs3)s2)n[nH]1	-4	2	1
O=C(Nc1ccc(F)c(Cl)c1)c1cc(Br)ccc1O	-12	7	109*
O=C(O)Cc1cncc(Br)c1	-3	1	-10
Nc1ncc(C(=O)OCc2ccc(Cl)cc2)c(C(F)(F)F)n1	-6	-2	10
S=C(N/N=C/c1ccco1)NC1CC2CCC1C2 (stereo not given)	-1	-2	-27
N#C/C(=N\Nc1cccc(C(F)(F)F)c1)C(=O)c1csc(-c2cccnc2)n1	-7	12	73
Cc1c(C)c(C)c(C(=O)c2ccccc2C(=O)NN)c(C)c1C	-7	-5	81*
O=[N+]([O-])c1ccc(N2CCN(S(=O)(=O)c3ccc(F)c(Cl)c3)CC2)nc1	-6	2	1
N#CCCN(Cc1cccs1)C(=O)Nc1cccc(C(F)(F)F)c1	42*	2	-2

Source: PubChem BioAssay (The Scripps Research Institute Molecular Screening Center)
